Test systems include SK-MEL-2 melanoma; SN12C renal; UO-31 renal; TK-10 renal; ACHN renal; CAKI-1 renal; A498 renal; CCRF-CEM leukemia; MOLT-4 leukemia; SR leukemia; RPMI-8226 leukemia; OVCAR-8 ovarian; OVCAR-5 ovarian; OVCAR-4 ovarian; SK-OV-3 ovarian; OVCAR-3 ovarian; HS 578T breast; NCI/ADR-RES ovarian; IGROV1 ovarian.
Holding throughout (experiment): NCI-60 one-dose screen, 48 h (100 = growth as untreated, 0 = no growth, -100 = all killed)
Common to all, as to settings: 10 µM unless noted

Compounds without any hit were thinned out: in the full panel of roughly 83,000, 20% have a hit.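 Percent growth is the endpoint: 0 to 100 indicates growth inhibition (40 means 60% inhibition), 0 means no net growth, and negative values indicate cell death.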 A number with no mark means an inactive call. The source made the active and inactive calls. Rule for the calls: active = growth percent below 10; inactive = the rest.

This is an account of results in PubChem BioAssay (NCI).

Consider `C=C1C(=O)O[C@H]2[C@H]1CC/C(COC(=O)NCCc1ccc(OC)cc1)=C\CC[C@@]1(C)O[C@@H]21`, for which the growth in the experiment on SK-MEL-2 melanoma was 63.4%; with SN12C renal, 11.7%; with UO-31 renal, -82.8% (active); in the experiment with TK-10 renal it was -7.32% (active); with ACHN renal, -6.86% (active); in the experiment on CAKI-1 renal, -2.71% (active). Moreover, the growth was 62% in the experiment with A498 renal; 3.44% (active) in the experiment with CCRF-CEM leukemia; 2.83% (active) in the experiment on MOLT-4 leukemia; -4.05% (active) with SR leukemia; 17.5% in the experiment with RPMI-8226 leukemia; 2.7% (active) with OVCAR-8 ovarian. Further, the growth in the experiment on OVCAR-5 ovarian was 30.9%; with OVCAR-4 ovarian, 17.4%; in the experiment with SK-OV-3 ovarian, 89.3%; with OVCAR-3 ovarian, -29.6% (active); in the experiment on HS 578T breast, 46%; in the experiment with NCI/ADR-RES ovarian, 78.9%.

Turning to `COC1=CC(c2ccc[nH]2)=N/C1=C\c1[nH]c(C)c(C(=O)CCCCC(=O)NCc2ccccc2)c1C`, the growth in the experiment with SK-MEL-2 melanoma was 97.1%; with SN12C renal it was 44.9%; with UO-31 renal, 13.9%; in the experiment with TK-10 renal, 45.8%; with ACHN renal it was 50.2%; in the experiment on CAKI-1 renal, -9.17% (active). The growth with A498 renal was 89.1%; with CCRF-CEM leukemia it was 39.2%; with MOLT-4 leukemia, 70.1%; in the experiment on SR leukemia, 91%; in the experiment on RPMI-8226 leukemia, 65.6%; in the experiment on OVCAR-8 ovarian, 31.5%. Also, the growth in the experiment with OVCAR-5 ovarian was 47.3%; in the experiment with OVCAR-4 ovarian, 50.8%; with SK-OV-3 ovarian, 83.3%; in the experiment on OVCAR-3 ovarian it was -5.91% (active); in the experiment on HS 578T breast, 72%; in the experiment on NCI/ADR-RES ovarian, 42%.

Turning to `CCN(CC)c1cc(/C=C/c2ccc(OC)c(OC)c2)nc2cc(F)c(F)cc12`, the growth was -58.2% (active) with SK-MEL-2 melanoma; 57% with SN12C renal; 75.3% in the experiment on UO-31 renal; -28.6% (active) in the experiment with TK-10 renal; -50.9% (active) with ACHN renal; 46.8% in the experiment with CAKI-1 renal. Further, the growth in the experiment with A498 renal is -2.91% (active); with CCRF-CEM leukemia, 29.7%; with MOLT-4 leukemia, 49.2%; in the experiment on SR leukemia, 10.7%; in the experiment on RPMI-8226 leukemia it was 99.1%; in the experiment with OVCAR-8 ovarian, 36%. Moreover, the growth is 88.7% in the experiment with OVCAR-5 ovarian; 87.2% with OVCAR-4 ovarian; -39.5% (active) with SK-OV-3 ovarian; 19.2% in the experiment with IGROV1 ovarian; 2.13% (active) in the experiment with HS 578T breast; 41.2% with NCI/ADR-RES ovarian.

Take `C=C1C(=O)O[C@H]2[C@H](O)[C@@H](C)CCC/C(C)=C/CC[C@@]3(C)O[C@@H]3C[C@@H]12`: the growth with SK-MEL-2 melanoma was 90.4%; in the experiment on SN12C renal it was 91.2%; in the experiment with UO-31 renal, 77.4%; in the experiment on TK-10 renal, 81%; with ACHN renal, 96%; with CAKI-1 renal, 74.8%. Besides, the growth in the experiment on A498 renal was 91.8%; in the experiment on CCRF-CEM leukemia, 79.5%; in the experiment on MOLT-4 leukemia, 78.6%; with SR leukemia, 94.3%; in the experiment on RPMI-8226 leukemia, 99.8%; in the experiment with OVCAR-8 ovarian it was 88.7%. The growth was 95.8% with OVCAR-5 ovarian; 103% in the experiment with OVCAR-4 ovarian; 96.8% with SK-OV-3 ovarian; 72.6% in the experiment on OVCAR-3 ovarian; 98.4% in the experiment on HS 578T breast; 97.6% in the experiment with NCI/ADR-RES ovarian.

With `COc1ccc(/C=C/c2nc(N3CCOCC3)c3cc(F)c(F)cc3n2)cc1OC`, the growth in the experiment with SK-MEL-2 melanoma was 43.3%; in the experiment on SN12C renal it was 33.4%; in the experiment on UO-31 renal, 20.1%; in the experiment on TK-10 renal, 28.8%; with ACHN renal, 33.1%; with CAKI-1 renal it was 28.1%. In addition, the growth with A498 renal was 45.5%; in the experiment on CCRF-CEM leukemia, 35.8%; in the experiment with MOLT-4 leukemia, 6.52% (active); with SR leukemia, 16.2%; in the experiment with RPMI-8226 leukemia, 12.2%; with OVCAR-8 ovarian it was 32.9%. Besides, the growth was 76% with OVCAR-5 ovarian; 30.6% in the experiment with OVCAR-4 ovarian; 71.8% with SK-OV-3 ovarian; 53.4% in the experiment on IGROV1 ovarian; 70.1% in the experiment on HS 578T breast; 22.8% with NCI/ADR-RES ovarian.

In the case of `CC(=O)Nc1nc(C(=O)N2N=C(C)/C(=C/c3ccccc3)C2=O)cs1`, the growth in the experiment with SK-MEL-2 melanoma was 94.6%; in the experiment with SN12C renal it was 109%; with UO-31 renal it was 80.9%; with TK-10 renal it was 107%; in the experiment on ACHN renal, 99.9%; in the experiment with CAKI-1 renal it was 98.9%. In addition, the growth was 120% in the experiment with A498 renal; 98.7% in the experiment on CCRF-CEM leukemia; 95.8% in the experiment on MOLT-4 leukemia; 90.7% in the experiment on SR leukemia; 102% in the experiment with RPMI-8226 leukemia; 105% with OVCAR-8 ovarian. For the same compound, the growth is 99.9% with OVCAR-5 ovarian; 110% in the experiment with OVCAR-4 ovarian; 101% in the experiment on IGROV1 ovarian; 111% in the experiment with HS 578T breast; 110% in the experiment on NCI/ADR-RES ovarian.

Consider `O=C1NCC(c2cc3ccccc3[nH]c2=O)Nc2ccccc21` (stereo not drawn), for which the growth in the experiment on SK-MEL-2 melanoma is 100%; with SN12C renal, 99.7%; in the experiment on UO-31 renal, 76.8%; in the experiment with TK-10 renal, 87.8%; in the experiment with ACHN renal, 99.7%; with CAKI-1 renal, 88.1%. Further, the growth is 104% in the experiment with A498 renal; 110% in the experiment on CCRF-CEM leukemia; 111% with MOLT-4 leukemia; 100% in the experiment with SR leukemia; 106% with RPMI-8226 leukemia; 103% with OVCAR-8 ovarian. Besides, the growth was 91.2% in the experiment on OVCAR-5 ovarian; 104% in the experiment with OVCAR-4 ovarian; 89.9% with SK-OV-3 ovarian; 111% in the experiment on OVCAR-3 ovarian; 99.4% in the experiment with HS 578T breast; 111% in the experiment with NCI/ADR-RES ovarian.

For `COc1cc(C2C=C(C)N=C3SC(C)=NN32)cc(OC)c1OC` (stereo not drawn), the growth in the experiment with SK-MEL-2 melanoma is 107%; in the experiment with SN12C renal, 109%; with UO-31 renal, 72%; in the experiment on TK-10 renal, 102%; in the experiment with ACHN renal it was 103%; with CAKI-1 renal, 103%. For the same compound, the growth in the experiment on A498 renal is 81.8%; in the experiment with CCRF-CEM leukemia, 91.8%; in the experiment on MOLT-4 leukemia, 92.8%; with SR leukemia it was 96.3%; in the experiment on RPMI-8226 leukemia it was 108%; in the experiment with OVCAR-8 ovarian it was 104%. For the same compound, the growth is 95.9% in the experiment on OVCAR-5 ovarian; 92.5% in the experiment on SK-OV-3 ovarian; 101% in the experiment with IGROV1 ovarian; 106% with OVCAR-3 ovarian; 114% in the experiment with HS 578T breast; 101% in the experiment on NCI/ADR-RES ovarian.
